In the library only some 6.8% were active in any assay of this set; here they are far more common.
MCF10A rereplic – inducers of DNA re-replication in MCF 10A breast cells | MCF 10A DNA re-replication, Hoechst nuclear intensity, 48 h | Potency, µM (series often up to 46.1 µM), for the others: at the top dose activity, positive = re-replication, actives largely listed as activators | 2.9% of 350,000 active; further: % of control where 0% means no effect; nearly all actives have a fitted effect of over 50% in size
PTAP TSG101 blk – blocks PTAP/TSG101 interaction to inhibit HIV-1 budding. Potency, µM (top dose mostly 115 µM), for the others: top-dose activity change, negative = inhibition, hits mostly inhibitors. Fluorescence polarization, FITC-PTAP peptide / Tsg101 binding. 340,000 tested, under 10 active. Q99816; active means well fitted inhibition curve with a large enough effect in the main read-out, with a control signal flat, not every such curve was filed as active; inconclusive means small, poorly fitted or top-dose-only effect, or effect the other way, or a change in a side signal; inactive means no such curve, though single readings can be large or run the other way; further: % of control where 0% means no effect
Target sequence (Q99816 whole entry, looked up): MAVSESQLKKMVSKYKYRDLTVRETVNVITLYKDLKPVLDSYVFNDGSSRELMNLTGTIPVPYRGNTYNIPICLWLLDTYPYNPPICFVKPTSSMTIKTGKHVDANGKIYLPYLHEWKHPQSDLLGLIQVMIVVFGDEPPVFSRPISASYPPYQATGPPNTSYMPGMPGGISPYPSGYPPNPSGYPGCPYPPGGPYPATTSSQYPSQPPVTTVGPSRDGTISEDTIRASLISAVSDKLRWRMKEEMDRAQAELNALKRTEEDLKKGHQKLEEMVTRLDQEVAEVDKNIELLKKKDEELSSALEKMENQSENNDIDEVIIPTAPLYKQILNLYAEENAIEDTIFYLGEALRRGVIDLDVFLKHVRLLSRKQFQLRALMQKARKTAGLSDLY
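Steps: Tsg101 binding domain dispensed (10 uM final), compounds pinned in DMSO, FITC-labeled PTAP-motif peptide added (50 nM final); after 20 min binding at room temperature, polarization measured.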
KB-V1 MDR tox – kills drug-selected multidrug resistant KB-V1 cells | Potency, µM (top dose mostly 46.1 µM), actives largely listed as cytotoxic | 3.4% of 400,000 active | AID 1347076 | KB-V1 MDR cells viability, CellTiter-Glo, 72 h; further: on the % scale 0 is the no-effect control and ±100 the full control effect; nearly all actives have a fitted effect of over 60% in size
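KB-V1, DMEM (no phenol red) + 10% FBS; cpd pin-transferred, titration series; 72 h, 37 degrees C; CellTiter-Glo, luminescence. Data normalized, curve-fit.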
SW480 rerep – inducers of DNA re-replication in SW480 colon cancer cells | Potency, µM (doses to about 46.1 µM), for the others: at the highest dose re-replication activation, actives largely listed as activators | AID 624297 | 1.8% of 340,000 active | SW480 DNA re-replication, Hoechst DNA content imaging, 48 h; further: % of control where 0% means no effect; nearly all actives have a fitted effect of over 55% in size
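Readout is total intensity of Hoechst-stained nuclei, excited at 405 nm and collected at 500-530 nm. Compound treatment lasted 48 hr at 37 C in 5% CO2 before staining.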
KB-3-1 cytotox – kills parental KB-3-1 adenocarcinoma cells; KB-3-1 viability, CellTiter-Glo ATP luminescence, 72 h; Potency, µM (series often up to 46.1 µM), most hits filed as cytotoxic; 1.4% of 400,000 active; further: on the % scale 0 is the no-effect control and ±100 the full control effect; nearly all actives have a fitted effect of over 60% in size
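Cells are dispensed, compounds pinned in, plates held at 37 °C for 72 h, then CellTiter-Glo is added and luminescence read after 10 minutes. Cell line: parental KB-3-1 in phenol-red-free DMEM, 10% FBS.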
PINK1 expr mod – modulators of PINK1 expression; PINK1 immunofluorescence, high-content cytometry, 24 h; Potency, µM (top dose mostly 76.6 µM), inactives show at the top dose activation (PINK1 increase), hits mostly activators; 0.2% of 410,000 active; AID 624263; active means well fitted activation curve with a large enough effect; inconclusive means small, poorly fitted or top-dose-only effect; cell line not stated here; further: % of control where 0% means no effect; nearly all actives have a fitted effect of over 65% in size
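PINK1 protein, normally rapidly degraded, was detected by immunofluorescence after 24 hour compound treatment of a stable cell line. Titration data (5 concentrations) came from laser-scanning cytometry, with CCCP-treated wells as controls.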
Numbers without * were called inactive; i = inactive; ? = inconclusive; / = not tested or not shown; [ ] = dose if it differs, or a comment. Unless noted, the call rests on the fitted dose curve; in most records, active means well fitted curve in the direction sought with a large enough effect; inconclusive means small, poorly fitted or top-dose-only effect, or another doubt; inactive means no such curve, though single readings can be large; an effect the other way counts as inactive or inconclusive. Potency means the concentration at half of the fitted maximal effect.

SMILES | MCF10A rereplic | PTAP TSG101 blk | KB-V1 MDR tox | SW480 rerep | KB-3-1 cytotox | PINK1 expr mod
CCCc1cc(C(=O)N/N=C/c2ccc(CC)s2)c2ccccc2n1 | 7.3µM* | -9% | 5.8µM* | 21µM* | ? | 1%
O=C(Nc1ccc(Cl)cc1C(=O)Nc1ccc(Br)cn1)c1ccco1 | 29% | 0% | 5.2µM* | 6% | i | 2%[38.3 µM]
CCc1ccc2nc(N(CCCN(C)C)C(=O)c3ccc(S(=O)(=O)N4CCCc5ccccc54)cc3)sc2c1 | ? | -3% | 9.2µM* | 29% | ? | -2%
COc1ccc(CNCCC(c2ccc(F)cc2)c2ccc(OC)cc2)cc1 (stereo not drawn) | ? | -1% | ? | ? | 23µM* | -3%
Cc1c(C(=O)N(C)C)sc2nc(-c3ccccn3)[nH]c(=O)c12 | -6% | -3% | ? | -1% | i | 2%
Cc1noc(C)c1S(=O)(=O)NCCc1csc2nc(-c3ccc(Cl)cc3)nn12 | / | / | / | / | / | -1%
Cc1ccc(-n2c(SCC(N)=O)nc3c(oc4ccccc43)c2=O)cc1C | / | / | i | / | i | 0%
NC(=O)COC(=O)c1cccnc1Nc1ccccc1F | 2% | -1% | i | -7% | i | 2%
Cc1cccc(C)c1Nc1nnc(SC/C(O)=C(\C#N)c2nc3ccccc3[nH]2)s1 | ? | -1% | i | ? | i | 2%
COc1ccc(Nc2c(-c3ccc(C)o3)nc3ccc(Cl)cn23)cc1 | / | / | i | / | i | 1%
COc1ccc(C2NC(=S)NC(C)=C2C(=O)c2ccccc2)cc1OC (stereo not drawn) | ? | -2% | 13µM* | 23µM* | ? | 12%
Cc1ccc(S(=O)(=O)N(C)Cc2ccc(C(=O)NN=C(CC(C)C)CC(C)C)cc2)cc1 | 16% | -6% | 2.3µM* | ? | ? | 0%
N#Cc1c(SCC(=O)Nc2nccs2)sc2c(O)cc(=O)[nH]c12 | 0% | -10% | i | -8% | i | 0%
COc1cc(C(=O)N2CCN(Cc3ccccc3C(F)(F)F)CC2)cc(OC)c1OC | ? | -2% | 15µM* | 11% | i | 1%
CCN(Cc1ccccc1)S(=O)(=O)c1ccc(C(=O)N(CCCN(C)C)c2nc3c(F)cccc3s2)cc1 | ? | -1% | i | ? | i | 1%
O=[N+]([O-])c1ccc(O)c(C(C#Cc2ccccc2)N2CCOCC2)c1 (stereo not drawn) | 13% | -3% | i | -7% | i | 40µM*
Cc1ccc(-c2csc3ncnc(N4CCc5ccccc5C4)c23)cc1 | 18µM* | 3% | ? | 7% | i | ?
COc1ccc(Cl)cc1NC(=O)CN(C)C1CCCCC1 | 0% | -2% | ? | 8% | i | 1%
CN(C)CCCNC1=CC(=O)OC12CCCCC2 | 3% | -3% | i | -2% | i | 1%
Cc1ccccc1OCc1nnc(SCc2cc(=O)c3cccc(F)c3[nH]2)n1C | / | / | i | / | i | 1%
CC1CCN(S(=O)(=O)c2cc(C(=O)Nc3ccc(Br)cc3F)n(C)c2)CC1 | / | / | i | / | i | 1%
COc1cccc(NC(=O)Cn2c(=O)n(-c3ccccc3)c(=O)c3c2c2cc(OC)ccc2n3C)c1 | / | / | i | / | i | 1%
O=C(CN1CCc2ccccc2C1)N1CCN(S(=O)(=O)c2ccccc2)CC1 | 21% | -1% | ? | -10% | i | 3%[38.3 µM]
Cc1ccc(C(=O)CCS(=O)(=O)c2ccc(Cl)cc2)cc1 | 3.3µM* | -4% | i | 9.2µM* | i | 11%

Screening data as filed in PubChem.
